TRPML1 inh – qHTS for Inhibitors of the Human Mucolipin Transient Receptor Potential 1 (TRPML1) | TRPML1-inducible cells, Ca2+ dye fluorescence, FDSS; stronger effect = lower value; inhibition of EC80 agonist-evoked calcium signal | activity change, negative = inhibition, % (concentration not given with the values) | Mucolipin-1 (Homo sapiens), Q9GZU1 | 0.02% of 390,000 active; in the data active = activity change below about -50%; inconclusive = between about -30% and that limit;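 note: stimulus is agonist 54-4 at its EC80 concentration; % is set by controls: 0 for no effect and ±100 for the full control effect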
Target sequence (Q9GZU1 whole entry, looked up): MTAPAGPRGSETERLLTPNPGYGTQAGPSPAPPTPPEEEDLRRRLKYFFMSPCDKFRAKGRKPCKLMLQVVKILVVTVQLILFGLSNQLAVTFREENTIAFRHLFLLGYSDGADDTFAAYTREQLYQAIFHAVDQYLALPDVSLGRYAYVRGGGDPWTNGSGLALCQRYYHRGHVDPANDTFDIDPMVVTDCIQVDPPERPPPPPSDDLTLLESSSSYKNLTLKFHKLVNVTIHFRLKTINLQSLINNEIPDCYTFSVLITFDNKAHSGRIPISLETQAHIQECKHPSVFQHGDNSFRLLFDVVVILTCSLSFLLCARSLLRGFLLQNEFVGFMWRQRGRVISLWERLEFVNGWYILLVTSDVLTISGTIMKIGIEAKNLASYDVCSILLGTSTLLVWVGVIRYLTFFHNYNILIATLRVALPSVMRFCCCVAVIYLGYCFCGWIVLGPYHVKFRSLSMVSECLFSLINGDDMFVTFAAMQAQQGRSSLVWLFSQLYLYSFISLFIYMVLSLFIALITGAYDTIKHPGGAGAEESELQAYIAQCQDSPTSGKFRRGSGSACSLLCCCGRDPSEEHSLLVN
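TRPML1-DL cells, Tet-induced overnight (~16 h, 37 °C) at 1,500 cells/well, were loaded with Ca8 no-wash dye plus quencher for 45-90 min at room temperature. Compounds were pinned during FDSS kinetic reading; agonist 54-4 at EC80 (4 uM final) then added.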
DRD3 antagonist – qHTS of D3 Dopamine Receptor Antagonist: qHTS | D(3) dopamine receptor (Homo sapiens), P35462 | D3R cells, DiscoveRx beta-arrestin luminescence, antagonist mode; stronger effect = lower value | max response, negative = inhibition, % | 2.5% of 360,000 active | AID 652054, 2013; in the data active = max response below about -50%; inconclusive = no clear call, values can overlap the other calls; note: % is set by controls: 0 for no effect and ±100 for the full control effect
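Cells plated overnight at 1500 cells/well, then exposed to library compounds with dopamine controls for 90 minutes at 37 degrees C. DiscoveRx reagent added for 30–60 minutes at room temperature; luminescence read, quantitative HTS format.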
TRPML1 agonist – qHTS for Agonists of the Human Mucolipin Transient Receptor Potential 1 (TRPML1) | Mucolipin-1 (Homo sapiens), Q9GZU1 | TRPML1-expressing cells, Ca2+ dye fluorescence, FDSS | activation, % (test concentration not listed) | 0.12% of 410,000 active; in the data active = activation above about 50%; inconclusive = mostly about 30% to 49%; note: 0% is about no effect
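Calcium fluorescence on an FDSS kinetic reader gave the read-out. Tet-induced TRPML1-DL cells were plated overnight, dye-loaded (Ca8 with quencher, 45-90 min, room temperature, dark), then read 110 s after compound addition, and again 110 s after 4uM final 54-4 (EC80).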
D3 ag – qHTS of D3 Dopamine Receptor Agonist: qHTS | D(3) dopamine receptor (Homo sapiens), P35462 | D3R DiscoveRx beta-arrestin cells, luminescence, 90 min | max activation, % | 0.58% of 410,000 active | AID 652048, 2013; in the data active = max activation above about 30%; note: 0% is about no effect
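Cells at 1500/well, incubated overnight, then treated with pinned compounds (dopamine as control) for 90 min at 37 degrees C. DiscoveRx reagent added for 30 - 60 minutes at room temperature; luminescence read.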
* = called active by the depositor; ? = inconclusive; . = not tested or not shown. This is a sample that favours compounds with a hit; in the whole collection about 2.9% have one here.

SMILES	TRPML1 inh	DRD3 antagonist	TRPML1 agonist	D3 ag
CCc1nc(SCC(=O)c2ccccc2)c2c(=O)n(C)c(=O)n(C)c2n1	2	23	-1	8
CC(C)C[C@H]1COc2cc(Br)ccc2S(=O)(=O)N1	-22	-28	-1	3
COc1cc(NC(=O)CCn2nc(C)c(S(=O)(=O)N3CCCCC3)c2C)cc(OC)c1OC	4	.	1	-10
CC(C)C(O)(C#CCN1CCCCCC1)c1ccccc1 (configuration not stated)	-12	-60*	1	-10
CCC(=O)NC1=C(Cl)C(=O)C(NC(=O)CC)=C(Cl)C1=O	3	-62*	-1	0
O=C(NCCCN1CCN(c2ccccc2F)CC1)C1CCC(=O)N1C1CCCC1 (configuration not stated)	-1	-87*	-1	1
COc1cccc(NS(=O)(=O)c2ccc3[nH]cc(C(=O)N(C)C4CCCCC4)c(=O)c3c2)c1	-2	.	1	6
Cc1cccc(/N=C/c2c(O)ccc3oc4c(c23)CCCC4)n1	3	?	-1	-7
CC(=O)C1=C(O)C(=O)N(c2ccc(S(N)(=O)=O)cc2)C1c1ccc([N+](=O)[O-])cc1 (configuration not stated)	-11	-81*	0	-12
CC(C)CN=Cc1c(O)c([N+](=O)[O-])cc2oc3c(c12)CCCC3	7	-106*	0	-28
Cc1cccc(CS(=O)(=O)c2ncc(Cl)c(C(=O)NCc3ccccc3)n2)c1	6	-82*	0	-3
COc1ccccc1C1NC(c2ccccc2OC)C(C)C(=O)C1C (configuration not stated)	-8	-20	3	-13
COc1ccc(-c2nc3ccccn3c2Nc2ccccc2C)cc1	.	.	0	.
Cc1ccccc1-n1c(=O)n(Cc2ccc(C(=O)O)cc2)c(=O)c2[nH]cnc21	13	6	0	8
CCCN1C(=O)c2ccccc2NC1c1ccc(OC)c(COc2ccc([N+](=O)[O-])cc2)c1 (configuration not stated)	.	.	0	.
CCCCNC(=O)c1onc(CSc2ccccc2)c1C(=O)NCCCC	10	0	2	42*
O=C(NCc1ccncc1)/C(=N/O)c1ccccc1	2	-53*	7	9
Cc1sc2nc(CSc3ccccc3)nc(N3CCN(C)CC3)c2c1C	6	-93*	0	-3
CC(C)(C)C(=O)CSc1n[nH]c(-c2ccccc2)n1	.	.	0	.
COC(=O)c1ccc(CN2CCCC(CO)(Cc3ccc(F)cc3F)C2)cc1 (configuration not stated)	-18	-96*	-1	-18
O=C(CSc1ccc2c(c1)OCCO2)Nc1ccc(Br)cc1	2	-63*	2	7
O=C(c1cc2ccccc2o1)c1nc2c(n1O)CCCCC2	7	-79*	1	-4
COc1cc(NC(C)CCCN)c2ncccc2c1 (configuration not stated)	2	-68*	0	2
CCOc1ccccc1C(=O)Nc1ccc(S(=O)(=O)Nc2onc(C)c2C)cc1	13	.	1	5
CC(C)c1nn2c(=O)cc(COC(=O)c3cccc(NC(=O)CCc4ccccc4)c3)nc2s1	11	.	1	8
SMILES	TRPML1 inh	DRD3 antagonist	TRPML1 agonist	D3 ag
CC(C)(CNCc1ccccc1)NS(=O)(=O)c1ccc(Cl)cc1	62	-57*	4	-10
O=C1N(c2ccccc2C(F)(F)F)O[C@@]1(c1ccccc1)C1CCCCC1	-12	-57*	-1	-18
COc1ccc(OC)c(NC(=O)CCN2CCN(c3ccccc3OC)CC2)c1	.	-84*	.	-17
CNCCCCOc1ccccc1-c1ccccc1	12	-76*	-1	-28
O=[N+]([O-])c1cc2c(cc1/C=N/n1c(-c3ccccc3)n[nH]c1=S)OCO2	15	?	1	-5
Cc1ccc(N(C)C(=O)Cn2cnc3onc(-c4ccc(F)cc4)c3c2=O)cc1C	-16	.	1	-4
Cn1c(=O)oc2cc(S(=O)(=O)Nc3cccc([N+](=O)[O-])c3)ccc21	11	-88*	1	-28
O=C(Nc1ccc(F)cc1F)c1ccc(-n2cnc3cccnc32)cc1	9	.	0	-3
CN(C)c1ccc(/C=C2/CCc3ccccc32)cc1	.	.	2	.
CCCCN1CCNC[C@H]1Cc1ccc(O)cc1	8	-92*	0	-10
O=C(NC1CCCCC1)c1cccc2c1C(=O)c1ccc(N3CCCC3)cc1S2(=O)=O	7	-1	22	24
COC(=O)c1ccccc1NC(=O)C1=CC(c2ccc(C)cc2)=NS(=O)(=O)N1C	23	.	2	2
Cc1c(Cl)cccc1NC(=O)Nc1nnc(N(C)Cc2ccccc2)s1	-15	.	58*	-4
O=C(NCCCN1CCN(c2ccc(F)cc2)CC1)c1cnn(-c2ccc(F)cc2)c1-n1cccc1	-5	.	2	13
Nc1nc2c(c(=O)[nH]1)N(C=O)C(CNc1ccc(C(=O)N[C@@H](CCC(=O)O)C(=O)O)cc1)CN2 (some centres not stated)	.	.	.	13
Cc1ccn(C(=O)c2cc3c(C)nn(-c4ccccc4)c3s2)n1	45	-52*	2	1
Cc1ccc(NC(=O)CCN2CCC(Cc3ccccc3)CC2)cc1	-5	-53*	0	-17
S=c1[nH]nc(-c2ccncc2)n1Cc1ccccc1	1	-14	0	-9
Cc1ccc(S(=O)(=O)Nc2ccc(O)c3ccccc23)c(C)c1	-16	-53*	2	-13
CCOC(=O)C1CCN(Cc2ccc3ccccc3c2)CC1	4	-75*	1	-26
C/C(=C\c1ccccc1)CN1CCN(C)CC1	-3	-56*	-1	-5
COC(=O)C1CCN(c2ccc([N+](=O)[O-])cc2)CC1	-2	8	1	3
CC(C)(C)[C@@H]1C=C(C(=O)N2CCOCC2)O[C@H](OCc2ccc(CO)cc2)C1	4	-24	0	-16
Cc1ccc(S(=O)(=O)n2nc(OC(=O)c3c(-c4ccccc4Cl)noc3C)cc2N)cc1	-10	-58*	0	5
Cc1ccc(NC(=O)c2sc3nc[nH]c(=O)c3c2C)cc1C	-2	.	-1	0
SMILES	TRPML1 inh	DRD3 antagonist	TRPML1 agonist	D3 ag
Cc1ccc(O)c(C(CC(=O)NCC2(c3ccccc3)CCCC2)c2ccccc2)c1 (configuration not stated)	66	.	3	4
OC(CC#CCN1CCCCC1)(c1ccccc1)c1ccccc1	9	-52*	0	-36
N=C1/C(=C\c2coc3ccc(O)cc3c2=O)C(=O)N=C2SC=CN12	-18	4	?	12
C=CCn1c(SCc2c(C)noc2C)nc2cc(C(=O)O)ccc2c1=O	6	8	0	36*
O=C(Nc1ccc(N2CCN(C(=O)c3ccc(Cl)cc3)CC2)cc1)c1ccc2c(c1)OCCO2	4	23	0	43*
COc1cccc(C(=O)Oc2cc3c4c(c2)C(C)=CC(C)(C)N4C(=O)C3=O)c1	5	?	2	-24
CCOC(=O)C1CCN(Cc2ccc(N(C)C)cc2)CC1	-8	-51*	0	-8
Cc1ccccc1C(=O)N/N=C/c1ccc([N+](=O)[O-])s1	-2	-10	2	5
